An excerpt weighted towards active compounds, which were near 3.4% of everything screened.
GAA850 FXN act: frataxin GAA850 promoter activation; HEK293 lucGAA850 FXN promoter luciferase reporter, 24 h; percent of 10 µM SAHA response; activation, % at 6 µM; 0.56% of 360,000 active; AID 540364;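 active means activation above the average of all compounds screened plus 3 SD, cutoff fixed separately per campaign, cut at about 7.5% in these data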;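 further: 0% = DMSO wells and 100% = 10 µM SAHA wells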
PG9 binder: small molecules binding HIV-1 gp120 antibody PG9 | TR-FRET gp120-PG9 antibody binding | inhibition, % at 6.7 µM | 0.43% of 360,000 active; in the data active means inhibition above about 8.5%
SMARCA2 act: activators of SMARCA2 function. MG213 cells, MMTV-luciferase reporter, dexamethasone, overnight. 1% of 370,000 active. activation, % at 9.1 µM; in the data active means activation above about 7.8%;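 further: 0% = vehicle wells and 100% = reference activator wells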
HSP90 refold inh: inhibitors of HSP90 luciferase refolding in rabbit reticulocyte lysate; luciferase refolding luminescence, 3 h; inhibition, % at 5.6 µM; 0.91% of 290,000 active;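 active means inhibition above the screen-wide mean plus 3 SD, computed separately per campaign, cut at about 16% in these data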;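 further: 0% = DMSO wells and 100% = 60 µM geldanamycin wells; inhibitors lower the luminescence because luciferase stays unfolded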
AI-2 QS mod: modulators of Vibrio harveyi AI-2 quorum sensing system; 0.4% of 300,000 active; Vibrio harveyi JMH597 AI-2 luminescence/OD600 ratio, 9 h; active compounds read low; strain lacks LuxN and CqsS sensors; 0 = neutral-control median; activity change, % at 7.5 µM; in the data active means activity change below about -75%, passing the limit was not always enough;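 further: luminescence divided by OD600 gain over 9 h not by final OD600 alone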
HSF1 inhib: HSF1 inhibition | NIH3T3-HGL HSE-luciferase, MG132-induced, luminescence 8 h; active compounds read low | activity change, negative = inhibition, % at 7.5 µM (by protocol) | 0.77% of 300,000 active | AID 2098;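 active means more than half of replicate wells show activity change below -50%, luminescence cut by over half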;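 further: luciferase reports HSF-1 transcriptional activity via heat shock element; 0% = median of DMSO wells and -100% = zero luminescence signal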
* hit, by the source's call; · = no result shown.

SMILES	GAA850 FXN act	PG9 binder	SMARCA2 act	HSP90 refold inh	AI-2 QS mod	HSF1 inhib
O=C(CN1CCN(c2ccccc2)CC1)NCc1ccc(F)cc1	1.1	-3.0	-4.7	-0.8	36.2	-55.8*
CN(C)Cc1c(O)ccc2c3c(c(=O)oc12)CCCCC3	0.5	2.1	4.7	0.3	22.0	-0.9
O=C(NC1CCCC1)C1(C(=O)C2CC2)CC(c2ccccc2C(F)(F)F)=NO1 (stereo unspecified)	·	·	-2.3	·	·	·
CCOC(=O)CCCNC(=O)CSc1nnc(-c2ccccc2)c(-c2ccccc2)n1	-0.1	-2.9	-1.5	-0.3	25.5	-3.3
CC(C)(C)[C@H]1C=C(C(=O)Nc2ccccc2)O[C@@H](OCCCCO)C1	-6.4	-0.8	-4.8	·	16.3	-60.7*
Cc1ccc(S(=O)(=O)N2CCN(C(=O)c3c(-c4ccccc4)noc3C)CC2)c(C)c1	-2.3	-0.3	-2.8	-3.6	27.4	-75.8*
COc1ccccc1NS(=O)(=O)c1cc(NC(=O)c2ccccc2C)ccc1N1CCOCC1	-1.6	-0.1	0.5	·	·	·
CCCc1ccc(-c2cc(NC(=O)Cc3c(C)[nH]c4ccccc34)ccc2N(C)c2cccnc2)cc1	·	-3.5	-5.8	·	·	·
O=C(Nc1ccc2[nH]ncc2c1)c1ccccc1Cl	1.9	-1.4	2.7	1.9	14.7	-66.6*
Cc1nnsc1S(=O)c1ccc(Cl)c(Cl)c1 (stereo unspecified)	-6.4	-2.1	-0.7	-1.6	-7.3	-80.8*
Cc1ccc(C2=NNC(=O)C(c3ccc(Cl)cc3)C2)cc1 (stereo unspecified)	1.4	-1.4	-1.4	-0.1	-83.9*	15.9
COC(=O)c1cc(COc2ccc3oc(C)c(C(=O)OC(C)C)c3c2)c(C)o1	-2.4	-0.4	-0.3	-1.3	6.5	-80.2*
CCOCCCNC(=O)c1ccc(CN2CCc3ccccc3C2)cc1	0.5	-0.9	-1.9	·	·	·
O=C(O)CC1SC(=O)N(Cc2ccccc2)C1=O (stereo unspecified)	2.7	-0.6	1.2	1.4	14.4	-88.7*
C/C(=N\NC(=O)c1cccc2ccccc12)c1cccs1	5.7	0.4	2.4	1.2	2.1	7.6
CCn1c(=O)c([N+](=O)[O-])c(NCCc2ccccc2)c2ccccc21	-0.7	·	·	-0.7	-5.4	2.6
O=[N+]([O-])c1ccc(Nc2ccc(F)cc2)cc1	1.2	-1.7	-1.1	1.4	23.6	-80.9*
Cc1ccc(SCc2[nH]nc3c2C(c2ccc(C)o2)C(C#N)=C(N)O3)cc1 (stereo unspecified)	0.7	-1.7	0.2	3.4	13.9	-66.2*
C[C@H](O)[C@@H]1C(=O)N2CCc3c([nH]c4cccc(-c5ccccc5)c34)[C@@H]2C[C@@H]1N(C)C(=O)OCc1ccccc1	·	-1.9	0.1	·	·	·
O=C(OCC(=O)N1CCN(C(=O)c2ccco2)CC1)c1sc2cc(F)ccc2c1Cl	4.6	2.4	-2.9	-1.5	·	-54.7*
CC(=O)Nc1ccc(C=NNC(=O)C2CC2)cc1	4.1	-1.5	2.7	·	·	·
Cc1[nH]n(-c2ccccc2)c(=O)c1N=Nc1c(Cl)cccc1Cl	-1.3	·	·	2.4	3.4	-8.3
O=[N+]([O-])c1ccc(OC2OCC(O)C(O)C2O)cc1 (stereo unspecified)	·	-2.0	-4.3	·	·	·
COC(=O)[C@]12C[C@H](CC(=O)NCc3ccc(C)o3)C(=O)N(CCC3=CCCCC3)C1=C[C@H](C(C)C)O[C@@H]2C1CC1	·	·	-3.6	·	·	·
C/C(=N/NC(=O)c1ccc2c(c1)OCCO2)c1ccc([N+](=O)[O-])cc1	1.5	-0.5	-2.8	-3.9	19.7	-66.7*
SMILES	GAA850 FXN act	PG9 binder	SMARCA2 act	HSP90 refold inh	AI-2 QS mod	HSF1 inhib
COc1ccc(N/C=C2\CCc3ccccc3C2=O)cc1	-4.3	-3.8	4.7	42.0*	-0.5	-2.2
Cc1cccc(C)c1NC(=O)Cn1nc(C)n2cccc2c1=O	-0.5	-0.2	-1.8	0.6	-7.6	10.6
Cc1nn(-c2ccccc2)c(Cl)c1C(=O)N1CCN(c2ncnc3c2cnn3-c2ccccc2)CC1	-12.3	0.0	-0.1	-2.2	32.7	-77.4*
COc1cc(/C=C/C(=O)O)cc(S(=O)(=O)Nc2ccc3nc(C)sc3c2)c1OC	2.6	-1.1	-3.7	16.9*	15.9	-13.9
c1ccn(-c2ccc(N3CCOCC3)cc2)c1	0.3	-0.8	-2.3	-5.6	33.7	-62.5*
Cc1ccc(OCc2nnc(SC(C)C(=O)O)n2-c2ccccc2)cc1 (stereo unspecified)	0.2	-2.3	3.2	0.0	20.3	-63.0*
CCOC(=O)c1ccc(N2Cc3ccccc3C2=NC(=O)c2cccc([N+](=O)[O-])c2)cc1	7.8*	-1.4	6.6	·	26.3	30.0
NNC(=O)c1nn(-c2ccccc2)cc1O	·	·	·	-3.8	19.3	-55.5*
O=C(NC(=S)Nc1ccccc1Br)C1CC1	5.7	-2.9	2.1	-1.9	-77.2*	3.7
COc1ccc(C[C@H]2CN3C(=NC[C@@H]3Cc3ccccc3)N2CCNC(=O)c2ccc(C)c(Br)c2)cc1	-8.6	·	·	16.7*	27.4	6.3
CN=c1scc(-c2ccc([N+](=O)[O-])cc2)n1/N=C/c1ccco1	-0.8	1.5	0.9	-8.9	-3.7	20.2
COc1ccc(NCc2nnc(SCC(=O)Nc3ccccc3OC)o2)cc1	-1.6	0.6	-1.8	2.6	3.3	-1.1
COC(=O)[C@]12C[C@H](CC(=O)NCc3cccc4ccccc34)C(=O)N(Cc3ccc(Cl)cc3Cl)C1=C[C@H](C(C)C)O[C@@H]2C1CC1	·	·	0.5	·	·	·
Cc1cc(C2=NNC(=NC3CCCCC3)SC2)c(C)n1-c1c(C)n(C)n(-c2ccccc2)c1=O	1.1	-0.5	1.5	-3.5	15.1	8.3
COc1ccc(C(=O)CSc2nnc(-c3cccs3)o2)cc1OC	·	·	-4.0	·	·	·
COC(=O)N1CCCCC1c1cc(C(=O)Nc2cccc3c2CCCC3)no1 (stereo unspecified)	1.8	-1.4	-0.6	·	·	·
COC(=O)C1=C(C)N(Cc2cccc(C(F)(F)F)c2)C(=NCc2ccc3c(c2)OCO3)NC1c1ccc(Cl)cc1 (stereo unspecified)	·	3.1	-1.8	·	·	·
O=C(NCc1ccco1)c1cc(-c2ccc(F)cc2)on1	6.9	-0.1	4.0	-1.8	31.3	0.4
COc1ccc(C(=O)c2sc(Nc3ccccc3)nc2N)cc1	3.9	0.0	5.8	-3.8	7.2	10.5
COCCN(C(=O)COC(=O)/C=C/c1ccc(C(F)(F)F)cc1)c1c(N)n(Cc2ccccc2)c(=O)[nH]c1=O	-0.9	-0.7	0.4	·	-24.2	-66.8*
Nc1cccc(-c2nc3ccccc3s2)c1	3.5	3.1	2.0	-2.8	10.8	11.4
COC(=O)[C@]12C[C@H](CC(=O)N3CCN(C(=O)C4CC4)CC3)C(=O)N(Cc3ccc(Cl)cc3Cl)C1=C[C@H](C1CCCC1)O[C@@H]2C	·	·	-3.3	·	·	·
O=c1[nH]cc(-c2ccccc2)c(=O)[nH]1	-2.5	-0.2	1.9	-2.4	17.3	-18.4

Screens (PubChem BioAssay)
